rTrxR1 inhibitor = inhibitors of rat thioredoxin reductase 1; recombinant rTrxR1, NADPH fluorescence consumption, selenite substrate; Potency, µM (highest dose often 114 µM), for inactives: top-dose activity change, negative = inhibition, actives largely listed as inhibitors; hit rate 1% among 390,000; AID 588453; further: nearly all actives have a fitted effect of over 65% in size
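Rat TrxR1 (90 nM in the dispensed reagent) was pre-reduced with 400 uM NADPH for 5 min at room temperature, then incubated with compound for 15 min. After 400 uM selenite was added, NADPH fluorescence (Ex 340/Em 450 nm) was followed for 8 min.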
KAT2A inh = GCN5L2 (KAT2A) acetyltransferase inhibition; Q92830; GCN5L2 HAT assay, ThioGlo1 CoA-SH fluorescence; Potency, µM (highest dose often 58.9 µM), inactives show top-dose activity change, negative = inhibition, most hits filed as inhibitors; hit rate 0.21% among 390,000; AID 504327
Target sequence (Q92830 whole entry, looked up): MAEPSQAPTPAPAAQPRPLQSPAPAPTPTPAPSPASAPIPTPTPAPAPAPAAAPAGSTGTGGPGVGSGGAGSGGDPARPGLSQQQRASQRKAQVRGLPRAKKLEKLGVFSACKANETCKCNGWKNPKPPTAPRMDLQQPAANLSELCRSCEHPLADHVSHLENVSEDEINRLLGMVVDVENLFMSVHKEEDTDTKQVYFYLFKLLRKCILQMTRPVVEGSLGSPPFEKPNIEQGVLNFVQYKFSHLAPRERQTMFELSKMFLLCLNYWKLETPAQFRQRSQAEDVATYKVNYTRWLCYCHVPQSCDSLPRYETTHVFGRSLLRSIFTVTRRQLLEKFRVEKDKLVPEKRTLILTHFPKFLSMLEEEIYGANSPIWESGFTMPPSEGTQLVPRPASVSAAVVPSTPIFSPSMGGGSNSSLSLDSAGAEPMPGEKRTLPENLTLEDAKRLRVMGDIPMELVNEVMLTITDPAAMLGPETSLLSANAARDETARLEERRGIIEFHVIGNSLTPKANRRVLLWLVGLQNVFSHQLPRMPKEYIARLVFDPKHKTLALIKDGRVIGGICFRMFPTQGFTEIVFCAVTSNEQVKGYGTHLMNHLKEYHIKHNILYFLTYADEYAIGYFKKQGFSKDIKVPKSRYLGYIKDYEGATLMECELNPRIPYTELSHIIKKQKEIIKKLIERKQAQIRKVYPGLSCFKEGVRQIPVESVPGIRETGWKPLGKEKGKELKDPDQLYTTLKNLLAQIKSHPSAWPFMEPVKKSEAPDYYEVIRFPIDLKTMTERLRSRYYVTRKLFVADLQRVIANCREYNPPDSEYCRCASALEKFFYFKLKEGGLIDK
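GCN5L2 (20nM final) in 50mM HEPES, 0.1mM EDTA pH 7.5, 0.01% Tween-20 was preincubated 15 min at room temperature with compound, then given ThioGlo1 (50uM), H3(1-25) peptide (75uM) and acetyl-CoA (70uM); CoA-thiol fluorescence (Ex340/Em540) was read at 0 and 20 min.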
GLS inh = blocks human kidney-isoform glutaminase activity. AID 624170. GLS enzymatic activity, qHTS titration. O94925. hit rate 0.21% among 410,000. Potency, µM (series often up to 45.5 µM), for the others: at the highest dose activity change, negative = inhibition, usual class: inhibitors
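Assay buffer: 45 mM KH2PO4 pH 8.2, 0.02% Tween-20. hKGA acts on L-glutamine (1 mM solution added); product glutamate is reported by an oxidase/peroxidase Amplex Red coupling, with fluorescence taken at baseline and 30 min.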
TrxR1 substrate = rat thioredoxin reductase 1 substrate activity; purified TrxR1 substrate turnover, NADPH consumption readout; Potency, µM (top dose mostly 114 µM), for the others: at the top dose activity change, negative = substrate turnover; hit rate 0.01% among 390,000; AID 588456; further: nearly all actives have a fitted effect of over 50% in size
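Rat TrxR1, dispensed at 90 nM, was prereduced with 400 uM NADPH (final) for 5 min at ~22 deg C, then incubated with compound 15 min before 400 uM selenite. A first-read NADPH fluorescence drop versus no-compound background flagged substrates.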
VDR inh = blocks the human vitamin D receptor. hit rate 0.93% among 400,000. P11473. VDR-SRC2-3 peptide fluorescence polarization, 2 h. Potency, µM, inactives show max response, negative = inhibition, actives largely listed as inhibitors
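VDR–SRC2-3 interaction, FP format. Cmpds 23 nl via pintool, brief spin, 2 h ambient incubation.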
Sfp inh = inhibitors of Bacillus subtilis Sfp phosphopantetheinyl transferase; Biochemical Sfp PPTase activity, qHTS; Potency, µM, inactives show largest response in the series, negative = inhibition, most hits filed as inhibitors; hit rate 3.5% among 310,000; AID 1490;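 further: the enzyme is Sfp with the accession as filed and its product quenches rhodamine fluorescence; 0% = enzyme reaction without inhibitor and -100% = no enzyme wells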
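Compounds were incubated with enzyme (final 15 nM) for 15 min at room temperature before substrate addition started the reaction. Fluorescence at 525 nm excitation, 598 nm emission was recorded immediately and after 30 minutes.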
* marks the source's active call; other numbers are inactive results; [ ] = another dose, or the depositor's remark. A selection: hits, their analogues and other compounds. The true share with any hit is near 3.8%. The call rests on the fitted dose curve; in most records, active means well fitted curve in the direction sought with a large enough effect; inconclusive means small, poorly fitted or top-dose-only effect, or another doubt; inactive means no such curve, though single readings can be large; an effect the other way counts as inactive or inconclusive. Unless noted, on the % scale 0 is the no-effect control and ±100 the full control effect; potency means the concentration at half of the fitted maximal effect.

CCc1c(C)nc2cc(-c3ccc(OC)c(OC)c3)nn2c1N1CCC(C)CC1 was read as rTrxR1 inhibitor -6%[11.4 µM], KAT2A inh -11%, GLS inh 0%, TrxR1 substrate -8%[11.4 µM], VDR inh 24% and Sfp inh 4%.
For CN(CC(=O)Nc1ccccc1Cl)C(=O)COC(=O)CSc1ccc(F)cc1 the results were rTrxR1 inhibitor -8%, KAT2A inh -4%, GLS inh 1%, TrxR1 substrate -8% and VDR inh -2%.
Screening CN(C)S(=O)(=O)c1cccc(C(=O)N2CCc3ccccc32)c1 returned rTrxR1 inhibitor 8%[57.1 µM], KAT2A inh 4%, GLS inh 0%, TrxR1 substrate -7%, VDR inh -6% and Sfp inh 9%.
c1ccc(C2=NNC(=NC3CC3)SC2)cc1 was read as rTrxR1 inhibitor 22%, KAT2A inh 1%, GLS inh 39%, TrxR1 substrate 5%, VDR inh -24% and Sfp inh 45µM*.
O=C(CC(Cl)(Cl)Cl)N1CCN(/[N+]([O-])=N/Oc2ccc([N+](=O)[O-])cc2[N+](=O)[O-])CC1 was read as rTrxR1 inhibitor inconclusive and TrxR1 substrate -2%.
Screening O=c1[nH]c(SCc2cccc(Cl)c2)nc2c1CCC2 returned rTrxR1 inhibitor 6%, KAT2A inh -5%, GLS inh -10%, TrxR1 substrate -4% and VDR inh 14%.
For CC1(C)CC(=O)C2=C(C1)N(c1cccc(O)c1)C1=C(C2)C(=O)CC(C)(C)C1 the results were rTrxR1 inhibitor 20%[57.1 µM], KAT2A inh -11%, GLS inh -5%, TrxR1 substrate 15%, VDR inh -6% and Sfp inh 10µM*.
Screening CCOC(=O)CSc1nc(-c2ccc(OC)cc2)ns1 returned rTrxR1 inhibitor -2%[57.1 µM], KAT2A inh -5%, GLS inh -14%, TrxR1 substrate -14%, VDR inh -8% and Sfp inh 22µM*.
Cc1cc(C(=O)O)ccc1N/C=C1\CCCC(C)C1=O (configuration not stated) was read as rTrxR1 inhibitor -22%, KAT2A inh -7%, GLS inh 19%, TrxR1 substrate -18%, VDR inh 3% and Sfp inh 16%.
For Clc1ccc(CSc2nnc(-c3cccnc3)o2)cc1 the results were rTrxR1 inhibitor -10%[57.1 µM], KAT2A inh 4%, GLS inh -5%, TrxR1 substrate -3%[57.1 µM], VDR inh 26% and Sfp inh 9%.
For COc1ccc2nc(N3CCN(C(=O)CS(=O)(=O)c4ccc(C)cc4)CC3)sc2c1 the results were rTrxR1 inhibitor 9%[57.1 µM], KAT2A inh -2%, GLS inh -11%, TrxR1 substrate -5%[57.1 µM] and VDR inh 5%.
For CN(C)c1ccc(N/C=C/C(=O)c2ccco2)cc1 the results were rTrxR1 inhibitor -1%[57.1 µM], KAT2A inh -12%, GLS inh 24%, TrxR1 substrate 5%[57.1 µM], VDR inh 89µM* and Sfp inh 56µM*.
For O=C(/C=C/c1ccco1)Nc1ccc2c(c1)OCO2 the results were rTrxR1 inhibitor 71µM*, KAT2A inh -7%, GLS inh 6%, TrxR1 substrate -13%, VDR inh 2% and Sfp inh 40µM*.
CCCC(=O)NC(=S)Nc1sc2c(c1C(N)=O)CCC2 was read as rTrxR1 inhibitor -1%, KAT2A inh -3%, GLS inh 21%, TrxR1 substrate 1%, VDR inh -3% and Sfp inh 40µM*.
Cc1nn(-c2nnc(NCc3ccccc3)nn2)c(C)c1Br was read as rTrxR1 inhibitor 11%, KAT2A inh -5%, GLS inh -1%, TrxR1 substrate -2%, VDR inh -11% and Sfp inh -4%.
`O=c1cc(-c2ccc(O)cc2)oc2cc(O[C@H]3OC(CO)C(O)C(O)C3O)cc(O)c12` (some centres not stated) gave KAT2A inh -21%, VDR inh -3% and Sfp inh 6%.

Screening results: PubChem, National Center for Advancing Translational Sciences (NCATS)
